Mdm2-MdmX inh: human Mdm2/MdmX binding inhibition; O15151+Q00987; inhibition, % at 8 µM; actives 3% (n = 330,000); SaOS-2 split-luciferase Mdm2/MdmX complementation, luminescence; AID 485346;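 active = inhibition of at least 50% at 8 µM in the primary screen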
MPTP inh: permeability transition pore inhibition | isolated mouse mitochondria, Ca2+ swelling absorbance, 30 min | inhibition, % at 10 µM | actives 1.4% (n = 360,000) | AID 602449;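 active = inhibition of 50% or more, scaled per plate between neutral and stimulator controls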;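 note: 0% = DMSO wells given calcium and 100% = 1 mM EGTA wells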
Beta cell apopt: blocks beta cell apoptosis | INS-1E cytokine-induced death, ATP luminescence, 48 h; percent of positive-control rescue, neutral wells zero | protection from apoptosis, % (no concentration beside the values) | actives 0.8% (n = 300,000) | AID 435005;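 active = Every replicate reaches about 75%, or at least half do and their mean reaches it too, limit read from the data; inconclusive = At least half of replicates reach the limit but their mean does not; inactive = Under half of replicates reach the limit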;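 note: 0% = cytokine-treated negative control wells and 100% = positive control rescue; higher means more ATP so stronger rescue from cytokine killing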
CSC inhib: cancer stem cell inhibition; cancer stem cell-like cells viability, luminescence; inhibition, % at 7.5 µM; actives 1.1% (n = 300,000); AID 2717; in the data active = inhibition above about 75%; inconclusive = no clear call, values can overlap the other calls; tested in HMLE shEcad cells
Calb FLC: affects C. albicans growth with fluconazole; C. albicans CaCi-2 (fluconazole-resistant clinical isolate) + fluconazole, Alamar Blue growth, 48 h; growth inhibition, % (no concentration beside the values); actives 0.57% (n = 300,000);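 active = growth inhibition above about 58% in most replicates, limit read from the data, passing the limit was not always enough; inconclusive = exactly half the replicates above a set limit; inactive = most replicates below a set limit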;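 note: all wells also contain fluconazole at 8 µg/ml as a sub-toxic cotreatment; 0% = median of DMSO wells and 100% = median of geldanamycin control wells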
Mdm2-MdmX conf: confirmation of human Mdm2/MdmX interaction inhibitors; shares compounds with Mdm2-MdmX inh; Mdm2-MdmX binding, luminescent assay; inhibition, % at 8 µM; actives 55% (n = 10,000); AID 489028; in the data active = inhibition above about 40%
Full FLuc ctr: inhibits full-length luciferase, flagging false Mdm2/MdmX hits; inhibition, % at 8 µM; shares compounds with Mdm2-MdmX inh; actives 77% (n = 6,200); SaOS-2 full-length luciferase counterscreen, luminescence;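 active = mean inhibition at 8 µM reaching about 37%, which flags the compound as non-specific, limit read from the data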;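 note: p53-null SaOS-2 cells with luciferase driven by a doxycycline-inducible promoter; compound on cells about two nights before reading with doxycycline added after day one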
* = called active by the depositor; ? = inconclusive; · = no result given. The list is not random: actives were taken first. Their share in the collection is about 4.8%.

SMILES	Mdm2-MdmX inh	MPTP inh	Beta cell apopt	CSC inhib	Calb FLC	Mdm2-MdmX conf	others
CCC(C)N1CCC(Oc2ccc(C(=O)NCc3ccccn3)cc2)CC1 (stereo not drawn)	5	-1	-8	16	-2	·
O=C(N[C@H]1C/C=C\C[C@@H](CC(=O)N(CCO)Cc2ccccc2)C(=O)NC[C@H](c2ccccc2)OC1=O)OCC1c2ccccc2-c2ccccc21	58*	0	10	104*	·	12
Cc1ccc(-c2cnc(C3CC3)o2)cc1S(=O)(=O)Nc1ccccc1	61*	0	·	·	-10	66*	Full FLuc ctr=34
COc1ccc(NC(=S)NC(NC(=O)CCl)C(Cl)(Cl)Cl)c([N+](=O)[O-])c1 (stereo not drawn)	28	9	3	1	-6	·
CC(=O)C1C(=O)C=C(c2cccs2)CC1c1ccccc1 (stereo not drawn)	12	0	3	-16	1	·
CCCc1ccc(OCc2ccc(C(=O)N3CCSCC3)o2)cc1	9	1	·	-16	9	·
Cc1ccc(C)c(N(CC(=O)NC2CCCC2)S(=O)(=O)c2ccccc2)c1	9	-3	·	6	1	·
N#CC1=C2SCC(O)(c3ccccc3)N2C(=O)CC1c1ccccc1 (stereo not drawn)	76*	0	15	54	10	74*	Full FLuc ctr=58*
COC1=CC(=O)OC(c2ccc(C#N)cc2)C1 (stereo not drawn)	·	0	·	·	·	·
COC(=O)C1=C(C)N(Cc2ccccc2)C(=NCc2ccc(OC)cc2)N[C@H]1c1cccc(F)c1	87*	0	4	14	11	47*	Full FLuc ctr=57*
CC(C)C(CCNCc1ccccn1)c1ccc(Cl)cc1 (stereo not drawn)	18	0	3	-2	2	·
COc1ccc(C2c3ccc4ccccc4c3Oc3ncn(CCN(C)C)c(=N)c32)cc1 (stereo not drawn)	91*	-3	7	16	25	43*	Full FLuc ctr=64*
CCN1CCN(c2ccc(S(=O)(=O)N3CCOCC3)cc2NC(=O)/C=C/c2ccc([N+](=O)[O-])cc2)CC1	100*	0	6	·	0	48*	Full FLuc ctr=64*
Nc1ccn([C@@H]2O[C@H](C(=O)NCC(F)(F)F)[C@@H](O)[C@H]2O)c(=O)n1	·	0	·	·	·	·
CCCCC[C@H](O)/C=C/[C@H]1CCC(=O)[C@@H]1CCCCCCC(=O)N1CCCCC1CO (stereo partly drawn)	60*	-1	-2	19	-3	44*	Full FLuc ctr=54*
O=C(Nc1ccccc1)NN(C(=O)CCl)c1ccccc1	100*	-1	-41	?	-1	76*	Full FLuc ctr=58*
CCCN1C(=O)/C(=C\c2ccncc2)SC1=Nc1ccccc1	6	1	-9	·	-30	·
CCNc1ccc(C(=O)OCC)cc1NC(=O)c1cccc(S(=O)(=O)N(C)c2ccccc2)c1	18	4	-7	16	14	·
Cc1cc(Oc2ccc(-c3nnc(-c4ccccc4)o3)cc2[N+](=O)[O-])ccc1Cl	75*	3	1	-10	2	2
COC(=O)[C@]1(C)N[C@H](CN(C)C(=O)c2ccc(F)cc2)[C@@H]2C(=O)N(Cc3ccccc3)C(=O)[C@@H]21	12	2	-4	0	·	·
C=CS(=O)(=O)N(Cc1ccc(Cl)c(Cl)c1)C[C@@H](O)CO	81*	-1	·	·	·	84*	Full FLuc ctr=55*
CC(C)n1cnc2c(NCc3ccccc3)cc(N[C@H](C)CO)cc21	74*	1	114*	124*	·	79*	Full FLuc ctr=52*
CC(=O)Nc1cccc(C(=O)/C=C/c2ccc(Br)cc2)c1	97*	-8	0	127*	-12	74*	Full FLuc ctr=53*
Cc1ccccc1NC(=O)CCCNC(=O)c1ccc(Cl)cc1	-32	-1	-5	-6	-1	·
Cc1ccc(C)c(C2=NNC(=O)CC2)c1	-12	2	1	1	-4	·
CCCCn1nnnc1C(c1cc2ccccc2o1)N1CCCN(C(=O)OC(C)(C)C)CC1 (stereo not drawn)	·	1	·	·	·	·
COc1ccc(Nc2oc(COc3ccc(Cl)cc3)nc2C#N)cc1	61*	3	3	29	-8	44*	Full FLuc ctr=77*
O=C(O)c1ccc(NC(=O)c2cccc(S(=O)(=O)Nc3ccc(C(=O)O)cc3)c2)cc1	15	1	1	-8	-8	·
O=C(Nc1ccc(N2CCN(c3ccc(C(F)(F)F)cn3)CC2)nc1)c1cccs1	56*	3	-6	-2	-7	6
CCCn1c(=O)c(C(=O)NCc2ccccc2OC)c(O)c2ccccc21	4	-3	3	43	6	·

High-throughput results from PubChem BioAssay.
